Results reported in a collection of fitness landscapes (doi:10.1016/j.celrep.2020.107928).
Over roughly 81,000 sequences, “one-hybrid fitness for binding NBS DNA” has its median near -0.1; the highest 2% begin near 0.36. The sample as a whole holds a higher share of the highest values than the screen did.

B1: Caulobacter ParB omega fusion; a variant is named by its letters at X, in order, B8GW30 (parent)
chain: MESVVVGEPGMSEGRRGLGRGLSALLGEVDAAPAQAPGEQLGGSREAPIEILQRNPDQPRRTFREEDLEDLSNSIREKGVLQPILVRPSPDTAGEYQIVAGERAWRAAQRAGLKTVPIMVRELDDLAVLEIGIIENVQRADLNVLEEALSYKVLMEKFERTQENIAQTIGKSXSHVANXMRLLXLPDEVQSYLVSGELTAXHARAIAAAADPVALAKQIIEGGLSVRETEALARKAPNLSAGKSKGGRPPRVKDTDTQALESDLSSVLGLDVSIDHRGSTGTLTITYATLEQLDDLCNRLTRGI

Variants of: B1
Assay: one-hybrid fitness for binding NBS DNA (the Noc-binding site; scaled: cognate 1, non-cognate 0); higher = stronger binding
Conditions: with NBS DNA site
Outline: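 Fitness is the rescaled log change in variant-to-wild-type read ratio, measured by Illumina sequencing of plasmids before and after bacterial one-hybrid selection. The scale puts cognate at 1 and non-cognate at 0. Selection of Caulobacter ParB libraries, four specificity codons randomised, took place in E. coli USO with a HIS3 reporter, site 19 bp from the promoter, over 48 hours at 37°C on M9-minus-histidine with 0.1 mM IPTG and 5 mM 3-AT.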

Variant | one-hybrid fitness for binding NBS DNA
ATVR | ≤ 0.2
ASPP | ≤ 0.2
AERS | ≤ 0.2
AVLE | ≤ 0.2
HTYV | ≤ 0.2
WTPE | ≤ 0.2
PKNM | ≤ 0.2
VQKH | ≤ 0.2
SIHM | ≤ 0.2
DQIS | ≤ 0.2
AINC | ≤ 0.2
PFAM | ≤ 0.2
REKR | 0.228
RRVR | 0.699
ERKR | 0.275
RRKR | 0.929
NEMS | ≤ 0.2
SEDT | ≤ 0.2
RTFF | ≤ 0.2
RNEV | 0.385
RRNV | 0.456
RRKV | 0.694
RRYV | 0.254
RRRV | 0.655
RCNV | ≤ 0.2
RCRV | 0.257

Variant | one-hybrid fitness for binding NBS DNA
RRDV | 0.223
RNYV | ≤ 0.2
RCKV | 0.23
RCEV | ≤ 0.2
RRVV | 0.229
AVRK | ≤ 0.2
KHMG | ≤ 0.2
LTMT | ≤ 0.2
MTLT | ≤ 0.2
VSMY | ≤ 0.2
WPTG | ≤ 0.2
TWNS | ≤ 0.2
VPYS | ≤ 0.2
QQRW | 0.373
QQYW | ≤ 0.2
QQDW | ≤ 0.2
QQFW | ≤ 0.2
QQVW | ≤ 0.2
QQKW | 0.382
PDLF | ≤ 0.2
GASG | ≤ 0.2
IEFV | ≤ 0.2
HVSS | ≤ 0.2
QSRQ | 0.413
QRIQ | ≤ 0.2
QTRQ | 0.581

Variant | one-hybrid fitness for binding NBS DNA
QSDQ | ≤ 0.2
QTYQ | ≤ 0.2
QRRQ | 0.496
QCRQ | 0.527
QRYQ | 0.35
QPRQ | ≤ 0.2
QTCQ | ≤ 0.2
QHRQ | 0.33
QSYQ | ≤ 0.2
AGTH | ≤ 0.2
MNRA | ≤ 0.2
FAPL | ≤ 0.2
KVYR | ≤ 0.2
IVTS | ≤ 0.2
MDCS | ≤ 0.2
CHRG | ≤ 0.2
PCMS | ≤ 0.2
KLNI | ≤ 0.2
PANI | ≤ 0.2
HTQS | ≤ 0.2
DLLT | ≤ 0.2
QKSQ | ≤ 0.2
QMSQ | 0.242
QMRQ | 0.437
QMLQ | ≤ 0.2
QKNQ | 0.245

Variant | one-hybrid fitness for binding NBS DNA
QKRQ | 0.415
WNMG | ≤ 0.2
PCVV | ≤ 0.2
QGRA | ≤ 0.2
TPPQ | ≤ 0.2
QTFC | ≤ 0.2
QTAF | ≤ 0.2
QTAT | 0.595
QTFM | ≤ 0.2
QTFT | 0.515
QTAG | ≤ 0.2
MPRS | ≤ 0.2
QVPV | ≤ 0.2
YMPV | ≤ 0.2
QAQA | 0.252
QSQA | 0.248
QCQA | 0.372
QHQA | 0.315
QPQA | ≤ 0.2
QRQA | 0.611
RSSN | ≤ 0.2
RPSR | ≤ 0.2
RSSH | ≤ 0.2
RCSR | 0.527
RFSR | 0.248
RSSR | 0.437

Variant | one-hybrid fitness for binding NBS DNA
CVPS | ≤ 0.2
VSVV | ≤ 0.2
PVFF | ≤ 0.2
GQRG | ≤ 0.2
KCNA | ≤ 0.2
KRRA | 0.524
KRFA | 0.277
KRNA | 0.384
KRKA | 0.552
KRVA | ≤ 0.2
KRYA | 0.313
KCKA | ≤ 0.2
KRDA | ≤ 0.2
QDQP | ≤ 0.2
VKIM | ≤ 0.2
TAPS | ≤ 0.2
DPGG | ≤ 0.2
TPCF | ≤ 0.2
YQMR | ≤ 0.2
QPRH | ≤ 0.2
QSRH | 0.535
QSRP | 0.242
QCYH | 0.257
QCRH | 0.693
QSYH | ≤ 0.2
HHWC | ≤ 0.2

Variant | one-hybrid fitness for binding NBS DNA
RSPR | ≤ 0.2
RFRR | 0.486
RDRR | ≤ 0.2
RCYR | 0.518
RCDR | 0.255
RSYR | 0.381
RFDR | ≤ 0.2
RPYR | ≤ 0.2
RCRR | 0.77
RPRR | ≤ 0.2
RFYR | ≤ 0.2
RSIR | 0.207
RPCV | ≤ 0.2
MHMS | ≤ 0.2
FEYF | ≤ 0.2
SDMT | ≤ 0.2
MIYS | ≤ 0.2
TKTV | ≤ 0.2
PMHR | ≤ 0.2
LLCI | ≤ 0.2
RSRP | ≤ 0.2
RSRR | 0.664
QQPL | ≤ 0.2
PLCI | ≤ 0.2
GLAR | ≤ 0.2
HQST | ≤ 0.2

Variant | one-hybrid fitness for binding NBS DNA
TWRR | ≤ 0.2
QYGK | ≤ 0.2
QYNT | 0.488
QYDT | 0.272
QYGT | 0.421
QYIR | 0.346
QYLR | 0.436
QYGC | ≤ 0.2
QYLP | ≤ 0.2
QYPR | 0.27
QYYR | 0.466
QYNP | ≤ 0.2
QYLS | 0.256
NGTR | ≤ 0.2
DDKT | ≤ 0.2
MCAC | ≤ 0.2
HSLM | ≤ 0.2
FAHM | ≤ 0.2
KQAV | ≤ 0.2
DLQG | ≤ 0.2
QYHN | ≤ 0.2
QYGG | ≤ 0.2
QYRF | 0.248
QYCN | ≤ 0.2
QYRR | 0.979
QYGR | 0.553

Variant | one-hybrid fitness for binding NBS DNA
QYCS | 0.301
QYHS | 0.417
QYER | 0.31
QYGM | ≤ 0.2
QYHP | ≤ 0.2
QYCR | 0.462
WNEY | ≤ 0.2
VWCR | ≤ 0.2
ATSP | ≤ 0.2
GRTC | ≤ 0.2
VDLS | ≤ 0.2
QYGN | ≤ 0.2
QYNS | 0.437
QYSD | ≤ 0.2
QYSR | 0.499
QYDR | 0.305
QYNN | ≤ 0.2
QYSN | ≤ 0.2
QYGS | 0.377
QYGD | ≤ 0.2
QYDS | 0.203
QYNH | 0.246
QYNR | 0.599
KTNH | ≤ 0.2
HNTA | ≤ 0.2
HIMR | ≤ 0.2

Variant | one-hybrid fitness for binding NBS DNA
YTFW | ≤ 0.2
SKSC | ≤ 0.2
VRCG | ≤ 0.2
PIKT | ≤ 0.2
QYMR | 0.482
QYHG | ≤ 0.2
QYWH | ≤ 0.2
QYQC | ≤ 0.2
QYMD | ≤ 0.2
QYHR | 0.541
QYMF | ≤ 0.2
QYQK | ≤ 0.2
QYWR | 0.414
QYHD | ≤ 0.2
QYQR | 0.493
QYWS | 0.204
NPVN | ≤ 0.2
YEWR | ≤ 0.2
QQIF | ≤ 0.2
YGVH | ≤ 0.2
SDSA | ≤ 0.2
TTTF | ≤ 0.2
EAYV | ≤ 0.2
QLSK | ≤ 0.2
GGTS | ≤ 0.2
IDHN | ≤ 0.2

Variant | one-hybrid fitness for binding NBS DNA
HIKY | ≤ 0.2
SKIG | ≤ 0.2
APVA | ≤ 0.2
NMKT | ≤ 0.2
QMKT | 0.75
QMVT | 0.373
DMKT | ≤ 0.2
QMVN | ≤ 0.2
EKHS | ≤ 0.2
VRAW | ≤ 0.2
HGTC | ≤ 0.2
VCQG | ≤ 0.2
HNDV | ≤ 0.2
TFTP | ≤ 0.2
WASL | ≤ 0.2
AFSH | ≤ 0.2
QKHN | ≤ 0.2
QKGP | ≤ 0.2
QKHY | 0.206
QKRR | 0.993
NKRR | 0.235
DKRR | ≤ 0.2
QKGR | 0.616
QKER | 0.363
QKYR | 0.505
QKGN | ≤ 0.2

Variant | one-hybrid fitness for binding NBS DNA
QKYP | ≤ 0.2
QKHR | 0.661
PTNP | ≤ 0.2
HCFY | ≤ 0.2
IFEL | ≤ 0.2
SQFR | ≤ 0.2
SQRR | ≤ 0.2
VILC | ≤ 0.2
QAWG | ≤ 0.2
NLDR | ≤ 0.2
PTAP | ≤ 0.2
DHKN | ≤ 0.2
EVMR | ≤ 0.2
TDVL | ≤ 0.2
SRRL | ≤ 0.2
GLRT | ≤ 0.2
RKYN | ≤ 0.2
RKHQ | ≤ 0.2
RKYF | ≤ 0.2
RKNC | 0.281
RKHF | ≤ 0.2
RKNP | ≤ 0.2
RKDR | 0.443
RKNR | 0.639
RKYR | 0.573
RKHR | 0.648

Variant | one-hybrid fitness for binding NBS DNA
GTKM | ≤ 0.2
DLTE | ≤ 0.2
LAPI | ≤ 0.2
SAAD | ≤ 0.2
NGLS | ≤ 0.2
NRSI | ≤ 0.2
RRTL | ≤ 0.2
LHEN | ≤ 0.2
HLQP | ≤ 0.2
MMSM | ≤ 0.2
LRWK | ≤ 0.2
RKSR | 0.581
RKWP | ≤ 0.2
RKGR | 0.606
RKQQ | ≤ 0.2
RKGP | ≤ 0.2
RKQR | 0.573
RKGH | 0.301
RKWR | 0.49
RKSD | ≤ 0.2
RKSH | 0.211
RKQM | ≤ 0.2
RKWH | ≤ 0.2
MTIG | ≤ 0.2
VDYG | ≤ 0.2
AHFR | ≤ 0.2

Variant | one-hybrid fitness for binding NBS DNA
QHIC | ≤ 0.2
TCFS | ≤ 0.2
VSQV | ≤ 0.2
PITE | ≤ 0.2
GSCV | ≤ 0.2
NCKS | ≤ 0.2
YSQQ | ≤ 0.2
MHKT | ≤ 0.2
PLRH | ≤ 0.2
SRLF | ≤ 0.2
IRKG | ≤ 0.2
HKFT | ≤ 0.2
RKRM | 0.258
RKRR | 0.736
RKRK | 0.222
PTAM | ≤ 0.2
